Experimental data taken from PubChem BioAssay (Tox21).
Records with an inconclusive call do not appear. Active and inactive are the calls of the source. The call rests on the fitted dose curve; in most records, active means well fitted cell-killing curve with a large enough effect in the repeat runs; inconclusive means weak or mixed curves, or effect the other way; inactive means no such curve, though single readings can be large or run the other way.

Experiment: qHTS assay to identify small molecule antagonists of the sonic hedgehog signaling (Shh) pathway - cell viability counter screen (AID 1259367); further: nearly all actives have a fitted effect of over 55% in size
Conditions: NIH/3T3 Gli1-Luc viability, CellTiter-Fluor, 24 h; series mostly up to 92.4 µM; viability change, negative = cytotoxic: at the top concentration
Text: National Center for Advancing Translational Sciences [NCATS]
NIH Chemical Genomics Center [NCGC]
U.S. Environmental Protection Agency [EPA]
National Institutes of Environmental Health Sciences [NIEHS]
National Toxicology Program [NTP]
U.S. Food and Drug Administration [FDA]
The sonic hedgehog (Shh) pathway is essential for normal embryonic development. Dysregulation of the Shh pathway can cause severe developmental defects in organs. Therefore chemicals that interfere with the pathway are potential developmental toxicants. A cell line designated 3T3Gli1-Luc (DMB/OARSA/CFSAN/FDA, Laurel, MD), a NIH/3T3 derived clone containing stably integrated Gli1-Luc reporter is used to detect chemical interference of the Shh pathway, by changes in the expression of the firefly Luc gene under the control of the Gli1 transcriptional response element. This cell line was used to screen Tox21 libraries for identifying and prioritizing the potential developmental toxicants that interfere Shh pathway. Conditioned medium-stimulated mode was used to screen for chemicals inhibiting Shh signaling. The cytotoxicity of the compounds was tested in parallel by measuring the cell viability using CellTiter-Fluor assay system (Promega, Madison, WI) in the same wells.
Tox21 Assay Protocol Summary:
3T3 Gli1-Luc cells were dispensed at 2,000 per well in 5uL of culture medium into white solid bottom 1536-well plates (Greiner Bio-One, Monroe, NC) using a Multidrop Combi (Thermo Scientific, Waltham, MA) dispenser. The assay plates were incubated at 37 C and 5% CO2 for 4hr, and then 23nL of compounds dissolved in DMSO and positive control were transferred using a Pintool station (Wako, San Diego, CA). The compound transfer was followed by the addition of 1ul conditioned medium or assay buffer using two separate tips of Flying Reagent Dispenser (FRD, Aurora Discovery, San Diego, CA). The assay plates were incubated at 37C and 5% CO2 for 24hr. For viability read, after 23hr of compound treatment, 1uL of CellTiter-Fluor reagent (Promega Corporation, Madison, WI) was added to each well of the assay plates using Flying Reagent Dispenser (FRD, Aurora Discovery, San Diego, CA) and incubated the assay plates at 37C for 1hr. The fluorescence signal was quantified using a ViewLux plate reader (Perkin Elmer, Shelton, CT).
On the % scale 0 is the no-effect control and ±100 the full control effect.

Row | Compound | viability change, negative = cytotoxic
1 | CCN(CC)C(=O)N(CC)CC | 1.87% (inactive)
2 | CCCCC1CCC(=O)O1 (stereo not given) | -0.814% (inactive)
3 | CCN[C@H]1CN(CCCOC)S(=O)(=O)c2sc(S(N)(=O)=O)cc21 | 4.16% [at 42.5 µM] (inactive)
4 | O=C(CC(=O)C(F)(F)F)c1ccccc1 | -8.99% (inactive)
5 | CCCC1CCC(=O)O1 (stereo not given) | 2.22% (inactive)
6 | CN(C)CCOc1ccccc1Cc1ccccc1 | -15.2% [at 42.5 µM] (inactive)
7 | CC(=O)OC(C)OC(C)=O | 0.222% (inactive)
8 | CCCN(CCC)C(=O)C(CCC(=O)O)NC(=O)c1ccccc1 (stereo not given) | -5.35% [at 42.5 µM] (inactive)
9 | C[C@@H]1CN(c2c(F)c(F)c3c(=O)c(C(=O)O)cn(C4CC4)c3c2F)C[C@H](C)N1 | -0.257% [at 19 µM] (inactive)
10 | CC(Oc1c(Cl)cccc1Cl)C1=NCCN1 (stereo not given) | -24.7% [at 42.5 µM] (inactive)
11 | CCCCC(=O)O[C@]1(C(=O)CO)[C@H](C)C[C@H]2[C@@H]3CCC4=CC(=O)C=C[C@]4(C)[C@@]3(F)[C@@H](O)C[C@@]21C | 0.112% [at 42.5 µM] (inactive)
12 | C=Cc1ccccc1 | 4.56% (inactive)
13 | CCCCCCCCCCCCOCCOS(=O)(=O)O | -0.549% (inactive)
14 | CCOC(=O)NCCC[Si](OCC)(OCC)OCC | -0.623% (inactive)
15 | O=C1Nc2ccc([N+](=O)[O-])cc2C1=O | -17.8% (inactive)
16 | CC1=C(CC(=O)O)c2cc(F)ccc2/C1=C\c1ccc(S(C)(=O)=O)cc1 | -23.5% [at 42.5 µM] (inactive)
17 | COc1ccc(Nc2ccc(OC)cc2)cc1 | -18.5% (inactive)
18 | C=CCCC=C | 0.677% (inactive)
19 | Cc1nc(N)nc(N)c1-c1ccc(Cl)c(Cl)c1 | -1.36% [at 42.5 µM] (inactive)
20 | CN1CCN(N)CC1 | 6.55% [at 42.5 µM] (inactive)

Row | Compound | viability change, negative = cytotoxic
21 | CC(C)CC(=O)OCc1ccccc1 | -2.99% (inactive)
22 | CC(C)(C)C1CCCCC1=O (stereo not given) | 1.2% (inactive)
23 | CCCCCCCOC(=O)CCC | 2.29% (inactive)
24 | NC/C=C/C(=O)O | 0.151% [at 42.5 µM] (inactive)
25 | O=c1[nH]c(=O)n([C@H]2C[C@H](O)[C@@H](CO)O2)cc1C(F)(F)F | -1.5% [at 42.5 µM] (inactive)
26 | O=C1CCN(c2ccccc2)N1 | -3.54% (inactive)
27 | O=C1CCCCC1C1CCCCC1 (stereo not given) | 0.111% (inactive)
28 | CCCc1c2oc(C(=O)O)cc(=O)c2cc2c(=O)cc(C(=O)O)n(CC)c12 | -1.14% [at 42.5 µM] (inactive)
29 | COC(=O)c1ccc2cc(C(=O)OC)ccc2c1 | -4.66% [at 19 µM] (inactive)
30 | CCCNC(C)C(=O)Nc1c(C)csc1C(=O)OC (stereo not given) | -0.604% [at 42.5 µM] (inactive)
31 | NS(=O)(=O)c1cc(-c2nn[nH]n2)c(NCc2cccs2)cc1Cl | -1.04% [at 42.5 µM] (inactive)
32 | O=C(O)[C@@H]1CSCN1 | 1.9% [at 42.5 µM] (inactive)
33 | N#CSCC(=O)O | 5.05% [at 42.5 µM] (inactive)
34 | O=C1C=CC(=O)O1 | -2.57% (inactive)
35 | Oc1ccccc1C=NCc1ccccc1 | 0.318% [at 42.5 µM] (inactive)
36 | CCC(=O)c1ccc2c(c1)N(CCCN(C)C)c1ccccc1S2 | -24.8% [at 42.5 µM] (inactive)
37 | CN1C(=O)CC(c2ccccc2)C1=O (stereo not given) | 3.14% [at 42.5 µM] (inactive)
38 | CCOC(=O)C1CC(=O)C(=C(O)C2CC2)C(=O)C1 (stereo not given) | 6.91% (inactive)
39 | CCC(=O)O[C@]1(C(=O)SCF)[C@H](C)C[C@H]2[C@@H]3C[C@H](F)C4=CC(=O)C=C[C@]4(C)[C@@]3(F)[C@@H](O)C[C@@]21C | -5.01% [at 42.5 µM] (inactive)
40 | CC(=O)Oc1cc(C(C)C)c(OCCN(C)C)cc1C | -4.35% [at 42.5 µM] (inactive)
